Data taken from the supplement of paper PMC6555819.

What was measured:
Assay in all cases: PBM binding z-score (relative to random genomic background probes); higher = stronger binding; sequences stand for … in GC…GCGATTGACAGCGTAGAATGAAGG
[1] = tested on: FXR:RXRa (NR concentration 270 nM, RXRa partner concentration 90 nM)
How it was run: (§1)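 Binding z-scores take random background probes as their reference. They come from custom Agilent 4×180K protein-binding microarrays incubated 1 h with ligand-free nuclear receptor dimers, with antibodies against each partner (one per run) detecting binding. Scanned fluorescence was regression-normalized.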

[2] = tested on: LXRa:RXRa (NR concentration 270 nM, RXRa partner concentration 90 nM)
How it was run: as §1

[3] = tested on: LXRa homodimer (NR concentration 270 nM)
How it was run: as §1

[4] = tested on: LXRb:RXRa (NR concentration 270 nM, RXRa partner concentration 90 nM)
How it was run: as §1

[5] = tested on: LXRb homodimer (NR concentration 270 nM)
How it was run: as §1

[6] = tested on: PPARa:RXRa (NR concentration 270 nM, RXRa partner concentration 90 nM)
How it was run: as §1

[7] = tested on: PPARg:RXRa (NR concentration 180 nM, RXRa partner concentration 90 nM)
How it was run: as §1

[8] = tested on: PPARg:RXRa 270nM:90nM, anti-RXR (NR concentration 270 nM, RXRa partner concentration 90 nM)
How it was run: as §1

[9] = tested on: PPARg:RXRa 30nM:10nM, anti-RXR (NR concentration 30 nM, RXRa partner concentration 10 nM)
How it was run: as §1

[10] = tested on: PPARg:RXRa 90nM:30nM, anti-RXR (NR concentration 90 nM, RXRa partner concentration 30 nM)
How it was run: as §1

[11] = tested on: PPARg:RXRa DBDmut IVT, anti-RXR (DBD mutation: RXRa K156A/R161A, NR concentration 270 nM, RXRa partner concentration 90 nM)
How it was run: as §1

[12] = tested on: PPARg:RXRa IVT, anti-PPARg (NR concentration 270 nM, RXRa partner concentration 90 nM)
How it was run: as §1

[13] = tested on: PPARg DBDmut:RXRa IVT, anti-PPARg (DBD mutation: PPARg1 K132A/R137A, NR concentration 270 nM, RXRa partner concentration 90 nM)
How it was run: as §1

[14] = tested on: PPARg DBDmut IVT, anti-PPARg (DBD mutation: PPARg1 K132A/R137A, NR concentration 270 nM)
How it was run: as §1

[15] = tested on: PPARg homodimer (NR concentration 180 nM)
How it was run: as §1

[16] = tested on: PXR:RXRa (NR concentration 270 nM, RXRa partner concentration 90 nM)
How it was run: as §1

[17] = tested on: PXR homodimer (NR concentration 270 nM)
How it was run: as §1

[18] = tested on: RARa:RXR (NR concentration 270 nM, RXRa partner concentration 90 nM)
How it was run: as §1

[19] = tested on: RARa homodimer (NR concentration 270 nM)
How it was run: as §1

[20] = tested on: RARb:RXRa (NR concentration 270 nM, RXRa partner concentration 90 nM)
How it was run: as §1

Sequence | PBM binding z-score [1] | PBM binding z-score [2] | PBM binding z-score [3] | PBM binding z-score [4] | PBM binding z-score [5] | PBM binding z-score [6] | PBM binding z-score [7] | PBM binding z-score [8] | PBM binding z-score [9] | PBM binding z-score [10] | PBM binding z-score [11] | PBM binding z-score [12] | PBM binding z-score [13] | PBM binding z-score [14] | PBM binding z-score [15] | PBM binding z-score [16] | PBM binding z-score [17] | PBM binding z-score [18] | PBM binding z-score [19] | PBM binding z-score [20]
TGAGACAGGTGAAGGTAACTCAGGTACGCAGTCG | -0.213 | 1.11 | -0.351 | 0.233 | -0.678 | 0.549 | 0.639 | 0.251 | 0.211 | -0.17 | -0.0775 | 0.991 | 0.178 | -0.801 | 0.0963 | -0.189 | -0.538 | 0.124 | -0.0291 | 0.697
CATTACGGGTCACTGACAGGTTATAGCATTTGGA | 5.82 | 5.1 | 1.52 | 4.09 | 0.756 | 5.54 | 5.78 | 5.45 | 2.2 | 4.33 | 4.59 | 5.02 | 2.13 | 1.77 | 2.69 | 3.95 | 0.249 | 4.95 | 1.33 | 4.05
TCTTGTAGATCAGCAGGGTAAGAAAGCTGGCCAA | -0.168 | -0.124 | -0.627 | -0.0454 | -0.559 | 0.26 | -0.512 | 1.17 | 2.55 | 1.82 | 1.81 | 0.207 | -0.22 | -0.694 | -0.287 | 0.0405 | -0.245 | 0.188 | -0.0241 | -0.199
GCTACTTGGTCAGTAAAAGGTCACACACCGGTCG | 3.65 | 4.51 | 4.98 | 4.37 | 1.61 | 4.59 | 3.39 | 4.65 | 2.3 | 4.1 | 1.59 | 3.24 | 0.501 | 1.24 | 5.33 | 5.09 | 1.32 | 6.09 | 2.99 | 4.23
AATACAGGGTCACTAGCCCAGAGTAGGTACGAAT | 5.41 | 4.89 | 1.13 | 3.8 | 0.946 | 5.41 | 5.91 | 5.2 | 2.09 | 4.01 | 2.81 | 4.3 | 1.88 | 0.703 | 2.29 | 2.92 | 0.113 | 3.64 | 1.11 | 4.08
ATATGTAGGTTACATCCGGGTCCTTCAGGCTATG | 0.21 | 1.72 | 0.152 | 0.684 | 0.758 | 3.17 | 5.07 | 4.1 | 2 | 3.63 | 7.33 | 7.38 | 2.34 | 1.87 | 0.864 | 0.482 | 0.298 | 0.744 | 0.322 | 0.999
